According to the supplement of paper PMC6555819:

test system: RARa homodimer (NR concentration 270 nM); assay: PBM binding z-score (relative to random genomic background probes); higher = stronger binding; sequences stand for … in GC…GCGATTGACAGCGTAGAATGAAGG
Summary of the method: (§1)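 Binding z-scores take random background probes as their reference. They come from custom Agilent 4×180K protein-binding microarrays incubated 1 h with ligand-free nuclear receptor dimers, with antibodies against each partner (one per run) detecting binding. Scanned fluorescence was regression-normalized.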

| Sequence | PBM binding z-score |
| --- | --- |
| CGAACTAGGGCATCCAGGACAGTGAATACATTGA | -0.274 |
| TCGAATAGGTTAGTCGGGGCATTCAGCCAACATA | -0.516 |
| TCTGGGAGGACACGAAAGGTCAGAGCTCGACATC | 1.17 |
| CCGAGTAGGTTATGGGGCATACAGGCAACGGTGA | 0.493 |
| CAGCCTAGGTCAGGGCCAGTTTAGGAGGAACGTT | -0.133 |
| TAGCCTAGGTCAAGGGCCAGTATACCACGCGAAC | -0.242 |
| ACTAGTTGGTCAGCTGAGGTCATACACAATTCGG | 0.98 |
| CGTCCAAGGTCAAGGTCAGTCAAAGAGACTCGAA | 2.49 |
| AGTCAAAGTTCGTCTAGGTAACGTAAGATATGCT | 0.143 |
| CGTTAAAGTTCAACTAAGGTAACGTAAAGCACGC | 1.26 |
| ACTTACGGGTCAACGAGGGTATAGCACGCGTATA | 0.643 |
| ATCTCTAAGTAAAGATAGTTCAGTGAATGCAAAT | 1.41 |
| GATACAGGGTCAGCTAGAGGCTAGAGTATGGAAA | 1.14 |
| CCAGACAGGTGAGAAGGGAACTCAGCCTCGATTA | 0.727 |
| CCTGCTAAGTCAATGGTCAGCTAAAGCAGCTCGC | -0.807 |
| CTACCAAGGTGAACAAGGTCGCTGATTACTATTC | -0.144 |
| CCTGCTAGGTCATGATCAGCTAATCTACAGTATG | 0.216 |
| TCTAGCAGGACAGAGGGTCACTCAAGAGGTACGG | -0.209 |
| ACTAGCAGGCCAAGTTTGGTTCACTCAAACAAAG | -0.755 |
| ATCTCTAGCTAACAAGTTCAGTGAAAGAGAGGAC | 1.13 |

| Sequence | PBM binding z-score |
| --- | --- |
| TCTATCAGGCCAGAGGGTCACTCAAGAGGTACGG | 0.259 |
| GTACCAAGGTGCATAGGTCGTTGATGAGTAGGCG | -0.294 |
| GCTATTACTTGAAAGGGCAACCGAATGATTCTCG | 0.826 |
| TGTCAAAGTTCAGAGGTAACGTAAGTATCCACAC | 0.97 |
| TGGAGTAGGTTAGGGGCATTCAGAATGGCGTCGA | 0.935 |
| CCTTACGGGTCACTCCAGTTTATAGCATCGGAGT | 0.603 |
| CCGTCTGGGGCAGAAAGGTTACCATACCATCCGG | -0.0366 |
| CCTAGTTGGTCAGGAGGGCACACACCGGATATGA | 0.714 |
| TCTATTCGTTGATTAGGGCAACCGAAACAGCGGA | -0.0226 |
| GCTGCTAGGTCCGGTTGGTCAGCTAACGGGTACG | -1.7 |
| GGAACGAGGGCAAAGTGGATAGCATCTGTCGACG | -0.182 |
| GCTAGCAGGCCATTTGGGTCTCTCAATGACGGGC | -1.34 |
| ATCGAAAGTTCGAAGGTGAGTATACCCACCCGAA | -0.2 |
| AGAATGAGGTTATTAAAATCAGGGAATTGCGGTC | 0.843 |
| ATCTCTAGGTAACAAGTTCAGTGGAAGAGAGGAC | 1.39 |
| GGAACGAGGGCAAAGTTGAAAGCATCTGTCGACG | -0.362 |
| TCTTTTAGATCAAAGGTTAAGAAAGCCGAAGCCT | 0.435 |
| AGAGCGAGGGCACGCTGAGTTGATAGCAGAGTAG | -0.451 |
| ACTCGGAGGACAAAGGTCTGAGCTACGCCAGTGA | -0.889 |

test system: RARb:RXRa (NR concentration 270 nM, RXRa partner concentration 90 nM); assay: as above
Summary of the method: as §1

| Sequence | PBM binding z-score |
| --- | --- |
| CGAACTAGGGCATCCAGGACAGTGAATACATTGA | 1.3 |
| TCGAATAGGTTAGTCGGGGCATTCAGCCAACATA | 1.06 |
| TCTGGGAGGACACGAAAGGTCAGAGCTCGACATC | 4.34 |
| CCGAGTAGGTTATGGGGCATACAGGCAACGGTGA | 0.987 |
| CAGCCTAGGTCAGGGCCAGTTTAGGAGGAACGTT | 3.41 |
| TAGCCTAGGTCAAGGGCCAGTATACCACGCGAAC | 3.96 |
| ACTAGTTGGTCAGCTGAGGTCATACACAATTCGG | 3.15 |
| CGTCCAAGGTCAAGGTCAGTCAAAGAGACTCGAA | 5.83 |
| AGTCAAAGTTCGTCTAGGTAACGTAAGATATGCT | 2.54 |
| CGTTAAAGTTCAACTAAGGTAACGTAAAGCACGC | 5.17 |
| ACTTACGGGTCAACGAGGGTATAGCACGCGTATA | 4.05 |
| ATCTCTAAGTAAAGATAGTTCAGTGAATGCAAAT | 0.426 |
| GATACAGGGTCAGCTAGAGGCTAGAGTATGGAAA | 3.88 |
| CCAGACAGGTGAGAAGGGAACTCAGCCTCGATTA | 0.228 |
| CCTGCTAAGTCAATGGTCAGCTAAAGCAGCTCGC | 0.498 |
| CTACCAAGGTGAACAAGGTCGCTGATTACTATTC | 2.17 |
| CCTGCTAGGTCATGATCAGCTAATCTACAGTATG | 3.7 |
| TCTAGCAGGACAGAGGGTCACTCAAGAGGTACGG | 2.06 |
| ACTAGCAGGCCAAGTTTGGTTCACTCAAACAAAG | 0.54 |
| ATCTCTAGCTAACAAGTTCAGTGAAAGAGAGGAC | 1.15 |

| Sequence | PBM binding z-score |
| --- | --- |
| TCTATCAGGCCAGAGGGTCACTCAAGAGGTACGG | 2.52 |
| GTACCAAGGTGCATAGGTCGTTGATGAGTAGGCG | 0.748 |
| GCTATTACTTGAAAGGGCAACCGAATGATTCTCG | 2.17 |
| TGTCAAAGTTCAGAGGTAACGTAAGTATCCACAC | 4.36 |
| TGGAGTAGGTTAGGGGCATTCAGAATGGCGTCGA | 1.6 |
| CCTTACGGGTCACTCCAGTTTATAGCATCGGAGT | 3.74 |
| CCGTCTGGGGCAGAAAGGTTACCATACCATCCGG | 1.54 |
| CCTAGTTGGTCAGGAGGGCACACACCGGATATGA | 1.71 |
| TCTATTCGTTGATTAGGGCAACCGAAACAGCGGA | 0.637 |
| GCTGCTAGGTCCGGTTGGTCAGCTAACGGGTACG | 0.0828 |
| GGAACGAGGGCAAAGTGGATAGCATCTGTCGACG | 2.27 |
| GCTAGCAGGCCATTTGGGTCTCTCAATGACGGGC | 0.0129 |
| ATCGAAAGTTCGAAGGTGAGTATACCCACCCGAA | 2.07 |
| AGAATGAGGTTATTAAAATCAGGGAATTGCGGTC | 1.25 |
| ATCTCTAGGTAACAAGTTCAGTGGAAGAGAGGAC | 1.8 |
| GGAACGAGGGCAAAGTTGAAAGCATCTGTCGACG | 2.7 |
| TCTTTTAGATCAAAGGTTAAGAAAGCCGAAGCCT | 2.07 |
| AGAGCGAGGGCACGCTGAGTTGATAGCAGAGTAG | 2.47 |
| ACTCGGAGGACAAAGGTCTGAGCTACGCCAGTGA | 1.3 |
